Assay results from PubChem BioAssay (Tox21).
Inconclusive results are not listed. Active and inactive are the calls of the source. Unless noted, calls follow the shape of the dose curve; as a rule, active = well fitted curve in the direction sought with a large enough effect in the repeat runs; inconclusive = weak or mixed curves; inactive = no such curve, though single readings can be large; an effect the other way counts as inactive or inconclusive.

Legend:
[1] = target: Retinoic acid receptor RXR-alpha (Homo sapiens) (UniProt P19793); assay: qHTS assay to identify small molecule agonists of the RXR signaling pathway (AID 1159527; calls by dose curve; also: nearly all actives have a fitted effect of over 35% in size)
Sequence of Retinoic acid receptor RXR-alpha (Homo sapiens) (P19793 whole entry, looked up): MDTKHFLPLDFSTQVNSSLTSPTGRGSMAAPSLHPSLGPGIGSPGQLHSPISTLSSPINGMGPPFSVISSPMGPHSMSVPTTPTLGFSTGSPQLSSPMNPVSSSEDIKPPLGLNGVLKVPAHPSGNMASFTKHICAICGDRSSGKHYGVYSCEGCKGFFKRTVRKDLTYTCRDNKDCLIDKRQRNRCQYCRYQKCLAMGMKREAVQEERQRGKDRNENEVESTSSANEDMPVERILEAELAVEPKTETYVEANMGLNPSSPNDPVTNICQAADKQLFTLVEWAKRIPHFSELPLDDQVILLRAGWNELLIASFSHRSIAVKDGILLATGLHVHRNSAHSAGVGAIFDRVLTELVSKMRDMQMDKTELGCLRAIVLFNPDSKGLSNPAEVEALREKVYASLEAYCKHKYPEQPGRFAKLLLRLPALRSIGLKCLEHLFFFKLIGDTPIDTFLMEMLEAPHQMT
Summary of the method: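 Beta-lactamase reporter assay, agonist format. Engineered HEK 293T line, charcoal-stripped FBS at 2%, overnight (16 hr) exposure, fluorescence at 460 and 530 nm after 405 nm excitation.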

[2] = qHTS assay to identify small molecule agonists of the RXR signaling pathway - cell viability counter screen (AID 1159529);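 also: HEK 293T cells carrying an RXR-alpha UAS beta-lactamase reporter; series mostly up to about 77 µM; nearly all actives have a fitted effect of over 50% in size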
Summary of the method: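 Same-well viability check after the LiveBLAzer FRET read: CellTiter-Glo added, luminescence measured after 30 min at room temperature. Reporter HEK 293T cells had been treated with compounds for 16 hr following a 5 hr preincubation.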

[3] = qHTS assay to identify small molecule antagonists of the retinoid acid receptor (RAR) signaling pathway - cell viability counter screen (AID 1159551); also: nearly all actives have a fitted effect of over 35% in size
Summary of the method: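 Following overnight attachment, C3RL4 reporter cells received DMSO-dissolved compounds and then retinol (1 uM final). Six hours later at 37 C, ATP content was measured by CellTiter-Glo luminescence.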

[4] = qHTS assay to identify small molecule antagonists of the retinoic acid receptor (RAR) signaling pathway (AID 1159552; also: nearly all actives have a fitted effect of over 50% in size)
Summary of the method: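 Readout: luciferase luminescence, 30 min post-reagent at RT. Setup: C3RL4 RARE reporter cells, compounds plus retinol 1 uM final, 6 hr incubation at 37 C and 5% CO2.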

[5] = qHTS assay to identify small molecule agonists of the retinoic acid receptor (RAR) signaling pathway (AID 1159553)
Summary of the method: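 Cell line C3RL4, RARE luciferase reporter. Treatment: compounds in DMSO, 6 hr, 37 C, 5% CO2, after overnight plating. Detection: luminescence, 30 min RT after reagent.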

[6] = qHTS assay to identify small molecule antagonists of the estrogen related receptor (ERR) signaling pathway - cell viability counter screen (AID 1224818);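 also: series mostly up to about 46 µM; viability measured after 17.5 h of compound exposure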
Summary of the method: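 Here, ERR cells are plated at 2,000 cells per well, allowed 6 h to attach, and treated with compounds in DMSO for 17.5 h at 37 C. CellTiter-Fluor is then added and fluorescence read after 30 min.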

[7] = qHTS assay to identify small molecule agonists of the estrogen related receptor (ERR) signaling pathway (AID 1224820)
Summary of the method: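 Quantitative HTS of the LOPAC library used NTP ERR reporter cells treated 18 h at 37 C. Signal is luminescence after One-Glo addition and a 30 min room-temperature incubation.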

[8] = test system: estrogen-related receptor alpha (ERRalpha) with PGC-1alpha coactivator, human; assay: qHTS assay to identify small molecule antagonists of the estrogen related receptor signaling pathway with the pleiotropic PPARgamma coactivator (PGC) (AID 1224821; calls by dose curve;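 also: series mostly up to about 46 µM; lower luminescence signal means antagonism of PGC/ERR signalling; nearly all actives have a fitted effect of over 50% in size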)
Summary of the method: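 Quantitative HTS for antagonism: PGC/ERR cells received compounds after 6 h attachment and were incubated 18 h at 37 C, with luminescence (One-Glo) as the endpoint.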

[9] = qHTS assay to identify small molecule antagonists of the estrogen related receptor signaling pathway with the pleiotropic PPARgamma coactivator (PGC) cell viability counter screen (AID 1224822;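 also: series mostly up to about 46 µM; viability read after 17.5 h compound exposure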)
Summary of the method: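 qHTS format, DMSO compound stocks pin-transferred onto PGC/ERR cells 6 h after plating; 17.5 h exposure at 37 C, then CellTiter-Fluor fluorescence.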

[10] = qHTS assay to identify small molecule agonists of the estrogen related receptor signaling pathway with the pleiotropic PPARgamma coactivator (PGC) (AID 1224823)
Summary of the method: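 Cell-based luciferase assay in the NTP-supplied PGC/ERR line, 2,000 cells/well; 18 h compound exposure at 37 C, luminescence after One-Glo.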
% is scaled to controls: 0 for no effect and ±100 for the full control effect.

Cc1cnc(NS(=O)(=O)c2ccc(N)cc2)nc1
inactive: Potency [1] | Potency [2] | outcome [3] | Potency [4] | Potency [5]

CCOC(C)(C)C
inactive: Potency [1] | Potency [2] | outcome [3] | Potency [4] | Potency [5]

C=C(C)C(=O)OCCCCCCCC(C)C
inactive: Potency [1] | Potency [2] | outcome [3] | Potency [4] | Potency [5]

CCc1nccnc1CC
inactive: Potency [1] | Potency [2] | activity change, negative = cytotoxicity [3] 1.72% [at 19 µM] | activity, negative = inhibition [4] 7.06% [at 19 µM] | Potency [5]

OC[C@]1(O)OC[C@@H](O)[C@H](O)[C@@H]1O
inactive: Potency [1] | Potency [2] | outcome [3] | Potency [4] | Potency [5]

C[C@](N)(Cc1ccc(O)cc1)C(=O)O
inactive: activation [1] 8.62% [at 6.98 µM] | activity change, negative = cytotoxicity [2] 10.7% [at 6.97 µM] | activity change, negative = cytotoxicity [3] 0.103% [at 8.39 µM] | activity, negative = inhibition [4] -1.72% [at 8.39 µM] | activation [5] -0.945% [at 8.36 µM] | outcome [6] | outcome [7] | outcome [8] | outcome [9] | outcome [10]

O=C(O)CN(CCOCCOCCN(CC(=O)O)CC(=O)O)CC(=O)O
inactive: activation [1] 10% [at 0.29 µM] | activity change, negative = cytotoxicity [2] -0.722% [at 0.29 µM] | activity change, negative = cytotoxicity [3] 0.187% [at 0.349 µM] | activity, negative = inhibition [4] 12.3% [at 0.349 µM] | activation [5] 2.01% [at 0.756 µM] | outcome [6] | outcome [7] | outcome [8] | outcome [9] | outcome [10]

CC(C)(C)NCCNC(C)(C)C
inactive: Potency [1] | Potency [2] | outcome [3] | Potency [4] | Potency [5]

CCOC(=O)[C@H](CCc1ccccc1)N[C@@H](C)C(=O)N1[C@H](C(=O)O)C[C@@H]2CCC[C@@H]21
inactive: Potency [1] | Potency [2] | outcome [3] | Potency [4] | Potency [5]

C[C@H]1C[C@@H](O)CC(C)(C)C1
inactive: Potency [1] | Potency [2] | outcome [3] | Potency [4] | Potency [5]

Cc1ccc(Cl)cc1Cl
inactive: Potency [1] | Potency [2] | outcome [3] | Potency [4] | Potency [5]

CCn1nc(C(=O)O)c(=O)c2cc3c(cc21)OCO3
inactive: Potency [1] | Potency [2] | outcome [3] | Potency [4] | Potency [5] | outcome [6] | outcome [7] | outcome [8] | outcome [9] | outcome [10]

CCOC(=O)CCC(C)=O
inactive: Potency [1] | Potency [2] | outcome [3] | Potency [4] | Potency [5]

C[C@@H]1CCN(C(=O)[C@H](CCCN=C(N)N)NS(=O)(=O)c2cccc3c2NC[C@H](C)C3)[C@@H](C(=O)O)C1
inactive: Potency [1] | Potency [2] | outcome [3] | Potency [4] | Potency [5]

CCCCCSCCCCC
inactive: Potency [1] | Potency [2] | outcome [3] | Potency [4] | Potency [5]

COC(=O)c1cc(C(=O)OC)cc(S(=O)(=O)O)c1
inactive: Potency [1] | Potency [2] | outcome [3] | Potency [4] | Potency [5]

C=C1CC[C@H]2C[C@@H]1C2(C)C
inactive: Potency [1] | Potency [2] | outcome [3] | Potency [4] | Potency [5]

NS(=O)(=O)c1ccccc1Cl
inactive: Potency [1] | Potency [2] | outcome [3] | Potency [4] | Potency [5]

CCO[Si](CCC1CCC2OC2C1)(OCC)OCC (stereo unspecified)
inactive: Potency [1] | Potency [2] | outcome [3] | Potency [4] | Potency [5]

NC(=O)c1ccc(N)cc1
inactive: Potency [1] | Potency [2] | outcome [3] | Potency [4] | Potency [5]

Nc1c2c(nc3ccccc13)CCCC2O (stereo unspecified)
inactive: Potency [1] | Potency [2] | outcome [3] | Potency [4] | Potency [5] | outcome [6] | outcome [7] | outcome [8] | outcome [9] | outcome [10]

O=S(O)CO
inactive: Potency [1] | Potency [2] | outcome [3] | Potency [4] | Potency [5]

CC(=O)N(CC(O)CO)c1c(I)c(C(=O)NCCO)c(I)c(C(=O)NCC(O)CO)c1I (stereo unspecified)
inactive: Potency [1] | Potency [2] | outcome [3] | Potency [4] | Potency [5]

C=CCCCCCCCCC=O
inactive: Potency [1] | Potency [2] | outcome [3] | Potency [4] | Potency [5]

CO/N=C(/C(=O)N[C@@H]1C(=O)N2C(C(=O)OCOC(=O)C(C)(C)C)=C(C)CS[C@H]12)c1csc(N)n1
inactive: Potency [1] | Potency [2] | outcome [3] | Potency [4] | Potency [5]

CO[C@]12C[C@@H](COC(=O)c3cncc(Br)c3)CN(C)[C@@H]1Cc1cn(C)c3cccc2c13
inactive: Potency [1] | Potency [2] | outcome [3] | Potency [4] | Potency [5]

CC(=O)OCC(CCn1cnc2cnc(N)nc21)COC(C)=O
inactive: Potency [1] | Potency [2] | outcome [3] | Potency [4] | Potency [5] | outcome [6]

Cc1cccc(C)c1NC(=O)C(C)N (stereo unspecified)
inactive: Potency [1] | Potency [2] | outcome [3] | Potency [4] | Potency [5] | outcome [6] | outcome [7] | outcome [8] | outcome [9] | outcome [10]
